# PubChem BioAssay AID1117283 (Broad Institute, 2014)
# Results with a measured potency or affinity are listed apart. A number with no mark means an inactive call.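 The calls were made as follows: active = fluorescent signal decreased by at least 40%; inconclusive = no clear call, values can overlap the other calls; inactive = the rest, including activity opposite to the expected direction.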
# Assay: fibronectin fibrillogenesis inhibitors in fibroblasts, dose response, AH1F cells, Alexa488-fibronectin fluorescence, cherry-pick, set 2 (AID 1117283);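 also: AH1F fibroblasts given Alexa488-labelled fibronectin at 24 nM final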
# Details: Alexa488-fibronectin deposition fluorescence, overnight; series mostly up to 35 µM; activity change, negative = inhibition: at the top concentration
row,Compound,"activity change, negative = inhibition"
1,C[C@@H]1CN([C@@H](C)CO)C(=O)c2cc(-c3ccccc3)cnc2O[C@H]1CN(C)C(=O)c1cccc(F)c1,-1.69%
2,CCCCOc1ccc(C(C)NC(=O)C2CCCN(S(=O)(=O)CCC)C2)cc1 (stereo not drawn),2.62%
3,CC(NC(=O)CSc1ccc(S(=O)(=O)N2CCOCC2)cn1)c1ccc(Cl)cc1Cl (stereo not drawn),2.14%
4,Cc1ccc(S(=O)(=O)N2CC[C@H]3[C@H](CO)Nc4ccc(-c5cccc(C(=O)N(C)C)c5)cc4[C@H]32)cc1,3.11%
5,C=CCC[C@H](Cc1ccc(F)cc1)C(=O)OC[C@H](Cc1c[nH]c2ccccc12)NC(=O)[C@@H](CC=C)CC(=O)N[C@@H](CO)Cc1ccccc1,-11.5%
6,C[C@H]1CN([C@@H](C)CO)C(=O)c2cc(-c3ccccc3)cnc2O[C@H]1CN(C)Cc1ccccc1,11.9%
7,Cc1ccccc1S(=O)(=O)N1CC[C@H]2[C@H](CO)Nc3ccc(-c4ccc(C#N)cc4)cc3[C@H]21,30.1%
8,COCC(=O)Nc1ccc2c(c1)C(=O)N(C)[C@@H]1CC[C@@H](CC(=O)NCc3ccccc3Cl)O[C@@H]1CO2,-3.34%
9,CN1c2ccc(-c3ccccc3)cc2[C@@H]2[C@@H](CCN2C(=O)CN2CCOCC2)[C@H]1CO,3.99% [at 30 µM]
10,C[C@H]1CN([C@@H](C)CO)C(=O)c2cc(-c3ccccc3)cnc2O[C@H]1CN(C)C(=O)c1cccc(F)c1,-7.12%
11,C[C@@H]1CN([C@H](C)CO)C(=O)c2cc(NC(=O)CCCN(C)C)ccc2O[C@H]1CN(C)Cc1ccc(-c2ccccc2)cc1,3.78%
12,CC1OC(CC(=O)O)CC2=C1C(=O)c1c(O)cccc1C2=O (stereo not drawn),-5.61%
13,CCC(C)(C)NC(=O)C(OC(=O)c1ccco1)c1ccccc1OC (stereo not drawn),3.17%
14,C[C@@H]1CN([C@H](C)CO)C(=O)c2cc(-c3ccccc3)cnc2O[C@H]1CN(C)Cc1ccccc1,5.66%
15,COCC(=O)Nc1ccc2c(c1)C(=O)N(C)[C@H]1CC[C@@H](CC(=O)NCc3ccccc3Cl)O[C@@H]1CO2,8.6%
16,C[C@H](CO)N1C[C@H](C)[C@H](CN(C)C(=O)Nc2cccc3ccccc23)Oc2c(NC(=O)Nc3ccc(C(F)(F)F)cc3)cccc2C1=O,8.48%
17,CO[C@H]1CN(C)C(=O)c2cc(NC(=O)Nc3cc(Cl)cc(Cl)c3)ccc2OC[C@@H](C)NC[C@H]1C,1.09%
18,C[C@H](CO)N1C[C@H](C)[C@@H](CN(C)Cc2ccc(-c3ccccc3)cc2)Oc2ccc(NC(=O)C3CCCCC3)cc2C1=O,-7.32%
19,C[C@H](CO)N1C[C@H](C)[C@@H](CN(C)C(=O)c2cccc(F)c2)Oc2ncc(-c3ccccc3)cc2C1=O,7.51%
20,O=S(=O)(c1ccccc1F)N1CC[C@H]2[C@H](CO)Nc3ccc(-c4cccc(F)c4)cc3[C@H]21,23.3%
21,O=C(Nc1cc(Sc2nc3ccccc3s2)cc([N+](=O)[O-])c1)c1ccccc1F,10.8%
22,CCOc1ccccc1NC(=O)c1c(NC(=O)CCC(=O)O)sc2c1CCCCC2,5.99%
23,O=S(=O)(c1ccccc1F)N1CC[C@@H]2[C@@H](CO)Nc3ccc(-c4cccc(F)c4)cc3[C@@H]21,15.1%
